# Measured values from PubChem BioAssay (NCI).
# The panel holds about 83,000 compounds, 20% with a hit somewhere; the sample as a whole holds those more often.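 In brief: 96-well plates, 48 h treatment, single concentration, percent growth endpoint.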 Values without a mark were called inactive. Calls of active or inactive are those of the source. How the source made its calls: active means growth percent below 10; inactive means the rest.
# Test system: OVCAR-4 ovarian
# Assay: NCI-60 one-dose screen, 48 h (100 = growth as untreated, 0 = no growth, -100 = all killed)
# Conditions: 10 µM unless noted
row,SMILES,growth
1,O=C(N/N=C/c1ccccc1Cl)c1cccc2ccccc12,103%
2,CCOP1(=O)CC(C)=C(Cl)C(P(=O)(O)O)C1 (stereo not drawn),94.5%
3,NC(N)=Nc1ccc(/C=C2\C=Cc3ccccc32)cc1,77.7%
4,C/C=C(/C)C(=O)OC1C=C(CO)C(=O)C(OC(=O)C(C)(O)C(C)Cl)C1C(C)C (stereo not drawn),14.1%
5,CN1CCN(Cc2ccc(NC(=O)c3ccc(C#Cc4c(N)ncc5ccc(F)cc45)cc3)cc2C(F)(F)F)CC1,-19.9% (active)
6,CCCCCCCCC(=O)Nc1ccc(O)cc1,95.3%
7,COc1cc(/C=C/C(=O)c2ccc(F)cc2)ccc1OCCCCOc1cc2c(cc1OC)C(=O)N1CCCC1C=N2 (stereo not drawn),-11% (active)
8,COc1ccc(-c2cc(C#N)c(NNC(C)=O)[nH]2)cc1,68.8%
9,COc1cc(-c2nc(/C=C3/C(=O)Nc4ccccc43)c3ccccn23)cc(OC)c1OC,76.4%
10,CCN(CC)CCNc1ncnc2c1cnn2-c1ccc(Cl)cc1,90.6%
11,Nc1cc2c(cc1Br)[nH]c(=O)c1ccccc12,24.8%
12,COc1ccc(C(=O)CN2C(=O)NC(c3ccccc3)(c3ccccc3)C2=O)cc1,99.8%
13,COc1ccc2c(N)ncc(C#Cc3cc(C(=O)Nc4ccc(CN5CCN(C)CC5)c(C(F)(F)F)c4)cnc3C)c2c1,0.668% (active)
14,COc1cc2c(cc1OC)C(Cc1cc(OC)c(OC)cc1[N+](=O)[O-])=NCC2,91.6%
15,Cc1ccc(C(=O)C(Br)C(Br)c2ccccc2)cc1 (stereo not drawn),71.9%
16,Br/C(=N\Nc1nn[nH]n1)c1ccccc1,107%
17,O=C(Nc1cccc(Cn2c(=O)[nH]c3ccc(Oc4ncccn4)cc3c2=O)c1)c1cccc(F)c1,73.9%
18,Cc1c(C(N)=O)sc2c1c(=O)n(Cc1ccccc1)c1nnc(S(C)(=O)=O)n21,64.5%
19,COc1ccc(C(=O)N2N=C(c3ccc(Br)cc3)CC2c2cn(-c3ccccc3)nc2-c2ccccc2)cc1 (stereo not drawn),67.5%
20,CCOC(=O)CNS(=O)(=O)CC(=O)c1ccccc1,85.4%

row,SMILES,growth
1,COc1ccc(C(=O)c2no[n+]([O-])c2C(=O)c2ccc(OC)cc2)cc1,-68.5% (active)
2,C=C(NC(=O)[C@H](C(C)C)N(C)c1cccc2[nH]ccc12)C(=O)OC,103%
3,COC1=C(OC)C(=O)c2ccccc2C1=O,74.9%
4,O=C(Cc1ccccc1[N+](=O)[O-])c1ccc2c(c1)OCO2,102%
5,COC(=O)c1c[n+]([O-])ccc1OC,123%
6,O=C(CN1CCN(c2cccc(Cl)c2)CC1)N1CCN(c2nnc(-c3ccc(Cl)cc3)c(-c3ccc(Cl)cc3)n2)CC1,76.8%
7,CC(C)C(=O)c1ccc(Cl)s1,90.5%
8,CCOC(=O)c1csc(-c2ccc(COC(=O)c3ccccc3)o2)n1,116%
9,OCCN1CCN(CC/C=C2/c3ccccc3Sc3ccc(C(F)(F)F)cc32)CC1,66.5%
10,CCCCCCCCCCCCCCCCCC(=O)Nc1ccc(O)cc1,104%
11,OCCN1CCCN(CCCN2c3ccccc3Sc3ccc(C(F)(F)F)cc32)CC1,54.4%
12,C=C1CCC2C3(C)COC(c4ccccc4)OC3CCC2(C)C1C/C=C1/C(=O)OCC1O (stereo not drawn),66.6%
13,Cc1c(CN(C)C)cc(C(C)C)cc1C(C)C,98.8%
14,CC(=O)Oc1cc2ccccc2cc1C(C)C,108%
15,COc1cc2cc3cc4cc(OC)c(OC)cc4c(C)[n+]3cc2cc1OC (tested in a mixture with another compound),83.8%
16,COc1ccc(NC(=O)/C=C(C)/C=C/C=C(C)/C=C/C2=C(C)CCCC2(C)C)cc1,80.1%
17,O=C1C(Cl)=C(SC2=NCCN2)C(=O)c2ccccc21,80.5%
18,Cc1ccc(C(=O)Nc2ccc(CN3CCN(C)CC3)c(C(F)(F)F)c2)cc1C#Cc1cnc(N)c2ccc(F)cc12,-60.8% (active)
19,Cc1ncc(C(=O)Nc2ccc(CN3CCN(C)CC3)c(C(F)(F)F)c2)cc1C#Cc1c(N)ncc2ccccc12,-58.8% (active)

# Test system: SK-OV-3 ovarian
# Assay: as above
# Conditions: 10 µM unless noted
row,SMILES,growth
1,O=C(N/N=C/c1ccccc1Cl)c1cccc2ccccc12,98.6%
2,CCOP1(=O)CC(C)=C(Cl)C(P(=O)(O)O)C1 (stereo not drawn),110%
3,NC(N)=Nc1ccc(/C=C2\C=Cc3ccccc32)cc1,78.6%
4,C/C=C(/C)C(=O)OC1C=C(CO)C(=O)C(OC(=O)C(C)(O)C(C)Cl)C1C(C)C (stereo not drawn),35.8%
5,CN1CCN(Cc2ccc(NC(=O)c3ccc(C#Cc4c(N)ncc5ccc(F)cc45)cc3)cc2C(F)(F)F)CC1,64%
6,CCCCCCCCC(=O)Nc1ccc(O)cc1,100%
7,COc1cc(/C=C/C(=O)c2ccc(F)cc2)ccc1OCCCCOc1cc2c(cc1OC)C(=O)N1CCCC1C=N2 (stereo not drawn),10.7%
8,COc1ccc(-c2cc(C#N)c(NNC(C)=O)[nH]2)cc1,179%
9,COc1cc(-c2nc(/C=C3/C(=O)Nc4ccccc43)c3ccccn23)cc(OC)c1OC,74.2%
10,CCN(CC)CCNc1ncnc2c1cnn2-c1ccc(Cl)cc1,99.7%
11,Nc1cc2c(cc1Br)[nH]c(=O)c1ccccc12,62.4%
12,COc1ccc(C(=O)CN2C(=O)NC(c3ccccc3)(c3ccccc3)C2=O)cc1,102%
13,CC[C@@H](C)/C=C(C)/C=C/C(=O)c1c(O)c(-c2ccc(OC(=O)[C@@]34CC[C@@](C)(C(=O)O3)C4(C)C)cc2)cn(O)c1=O,28.3%
14,COc1ccc2c(N)ncc(C#Cc3cc(C(=O)Nc4ccc(CN5CCN(C)CC5)c(C(F)(F)F)c4)cnc3C)c2c1,24.5%
15,COc1cc2c(cc1OC)C(Cc1cc(OC)c(OC)cc1[N+](=O)[O-])=NCC2,89.8%
16,Cc1ccc(C(=O)C(Br)C(Br)c2ccccc2)cc1 (stereo not drawn),114%
17,Br/C(=N\Nc1nn[nH]n1)c1ccccc1,98.6%
18,O=C(Nc1cccc(Cn2c(=O)[nH]c3ccc(Oc4ncccn4)cc3c2=O)c1)c1cccc(F)c1,83%
19,Cc1c(C(N)=O)sc2c1c(=O)n(Cc1ccccc1)c1nnc(S(C)(=O)=O)n21,103%
20,COc1ccc(C(=O)N2N=C(c3ccc(Br)cc3)CC2c2cn(-c3ccccc3)nc2-c2ccccc2)cc1 (stereo not drawn),76.6%

row,SMILES,growth
1,CCOC(=O)CNS(=O)(=O)CC(=O)c1ccccc1,105%
2,COc1ccc(C(=O)c2no[n+]([O-])c2C(=O)c2ccc(OC)cc2)cc1,113%
3,C=C(NC(=O)[C@H](C(C)C)N(C)c1cccc2[nH]ccc12)C(=O)OC,101%
4,COC1=C(OC)C(=O)c2ccccc2C1=O,111%
5,O=C(Cc1ccccc1[N+](=O)[O-])c1ccc2c(c1)OCO2,90.1%
6,COC(=O)c1c[n+]([O-])ccc1OC,106%
7,O=C(CN1CCN(c2cccc(Cl)c2)CC1)N1CCN(c2nnc(-c3ccc(Cl)cc3)c(-c3ccc(Cl)cc3)n2)CC1,105%
8,CC(C)C(=O)c1ccc(Cl)s1,101%
9,CCOC(=O)c1csc(-c2ccc(COC(=O)c3ccccc3)o2)n1,107%
10,OCCN1CCN(CC/C=C2/c3ccccc3Sc3ccc(C(F)(F)F)cc32)CC1,73.1%
11,CCCCCCCCCCCCCCCCCC(=O)Nc1ccc(O)cc1,98.8%
12,OCCN1CCCN(CCCN2c3ccccc3Sc3ccc(C(F)(F)F)cc32)CC1,77.3%
13,Cc1c(CN(C)C)cc(C(C)C)cc1C(C)C,112%
14,CC(=O)Oc1cc2ccccc2cc1C(C)C,104%
15,COc1cc2cc3cc4cc(OC)c(OC)cc4c(C)[n+]3cc2cc1OC (tested in a mixture with another compound),107%
16,COc1ccc(NC(=O)/C=C(C)/C=C/C=C(C)/C=C/C2=C(C)CCCC2(C)C)cc1,86.2%
17,O=C1C(Cl)=C(SC2=NCCN2)C(=O)c2ccccc21,93.5%
18,Cc1ccc(C(=O)Nc2ccc(CN3CCN(C)CC3)c(C(F)(F)F)c2)cc1C#Cc1cnc(N)c2ccc(F)cc12,1.66% (active)
19,Cc1ncc(C(=O)Nc2ccc(CN3CCN(C)CC3)c(C(F)(F)F)c2)cc1C#Cc1c(N)ncc2ccccc12,-2.88% (active)
